Inconclusive results are not listed. The source made the active and inactive calls. Calls come from the whole dose curve; as a rule, active = well fitted inhibition curve with a large enough effect; inconclusive = small, poorly fitted or top-dose-only effect; inactive = flat fitted curve, though single readings scatter. Where a SMILES comes first, the peptide text is derived from it. [ ]: non-standard residue; d: D form. dPhe(4-Cl) = N[C@H](Cc1ccc(Cl)cc1)C(=O)O; d2Nal = N[C@H](Cc1ccc2ccccc2c1)C(=O)O; dCit = NC(=O)NCCC[C@@H](N)C(=O)O; d3Pal = N[C@H](Cc1cccnc1)C(=O)O
assay: Primary qHTS for inhibitors of nuclear receptor binding SET domain protein 2 (NSD2) in an isogenic RCH-ACV NSD2 p.E1099K mutant (9B) (AID 1645876); settings: RCH-ACV (leukaemia line) NSD2 E1099K (9B) viability, CellTiter-Glo, 72 h; series mostly up to 44.9 µM; activity change, negative = viability loss: at the top concentration; note: nearly all actives have a fitted effect of over 70% in size
% is set by controls: 0 for no effect and ±100 for the full control effect; potency is the fitted concentration of half-maximal effect.

SMILES	Potency	activity change, negative = viability loss	outcome
CC(C)(C)Nc1nc(Nc2ccc(C(N)=O)cc2)cc(N)c1C#N	3.65 µM (active)		
CC(=O)c1ccc(O[C@@H]2O[C@H](CO)[C@@H](O)[C@H](O)[C@H]2O)cc1		0.439% (inactive)	
CCOc1ccc(S(=O)(=O)n2c(C)nc3ccccc32)cc1	8.93 µM (active)		
O=C(OCC1=CC(O)C2C=CO[C@@H](O[C@@H]3O[C@H](CO)[C@@H](O)[C@H](O)[C@H]3O)C12)c1ccccc1 (some centres undefined)			inactive [at 17.3 µM]
CC(=O)N1CCN(Cc2ccc([C@H](C)Nc3nccc(N4C(=O)OC[C@@H]4C(C)C)n3)cc2)CC1		-17.5% (inactive)	
CC[C@@H](O)C[C@@H]1C(C)=C[C@@H]2CCCC[C@@H]2[C@@]1(C)C(=O)O		3.69% (inactive)	
CC(=O)N[C@@H](CCCCN)C(=O)N(C)[C@@H](CC(C)C)C(=O)N[C@H](C(=O)N(C)[C@@H](Cc1ccccc1)C(=O)N[C@H](Cc1ccccc1)C(N)=O)C(C)C			inactive [at 4.96 µM]
COC(=O)c1cc(OC)c(O[C@@H]2O[C@@H](C)[C@H](O)[C@@H](O)[C@H]2O)c(OC)c1			inactive
CN=C(N)NCCCCC/C=C(/C)CC(C)C1OC(=O)C(C)C(O)/C=C/C(C)C(O)CC(O)C(C)C(O)CCC(C)C(O)CC2(O)OC(CC(OC(=O)CC(=O)O)CC(O)CC(O)C(C)C(O)/C(C)=C/CCC1C)CC(O)C2O (centres undefined)	3.88 µM (active)		
CC(=O)O[C@@H]1c2c(C)coc2C(=O)[C@@]23O[C@@H]2CC[C@H](C)[C@@]13C		-12.3% (inactive)	
CC1(C)C2CC(OC3OC(COC4OCC(O)(CO)C4O)C(O)C(O)C3O)C1(C)CC2O (centres undefined)		-10.6% [at 17.3 µM] (inactive)	
C=C1C[C@]23C[C@H]1CC[C@H]2[C@@]12CC[C@H](O)[C@@](C)(C(=O)O1)[C@H]2[C@@H]3C(=O)O			inactive
C[C@H]1C(=O)N2c3ccccc3[C@@]3(O)C[C@@H]4C(=O)N[C@](C)(c5nc6ccccc6c(=O)n54)N1[C@@H]23		-25.3% [at 17.3 µM] (inactive)	
C=C(C(=O)O)C1CC2=C(C)CCCC2(C)C[C@@H]1O (some centres undefined)		-9.44% (inactive)	
COC(=O)c1ccccc1O[C@@H]1O[C@H](CO)[C@@H](O)[C@H](O)[C@H]1O[C@@H]1O[C@@H](C)[C@H](O)[C@@H](O)[C@H]1O			inactive [at 17.3 µM]
COC(=O)C1=CO[C@@H](O[C@@H]2O[C@H](CO)[C@@H](O)[C@H](O)[C@H]2O)[C@@H]2C(CO)=CC[C@]12O			inactive [at 17.3 µM]
C=C1C(=O)O[C@@H]2/C=C(\C)C(=O)/C=C/[C@](C)(O)C[C@@H](OC(=O)C(C)C)[C@@H]12	0.401 µM (active)		
C=C1C(=O)OC2CC(C)=C(C(C)CCCO)C(O)C12 (centres undefined)		-23.9% (inactive)	
CO[C@H]1/C=C/[C@@](C)(O)/C=C/C(=O)O[C@H](C)[C@@H](C)CC/C=C/1C	14.2 µM (active)		
CC/C=C\CC1C(=O)C=CC1(CCCCCCCC(=O)O)OC(C)=O (centres undefined)		-12.4% (inactive)	

SMILES	Potency	activity change, negative = viability loss	outcome
CCCCNc1ncc2c(-c3ccc(F)cc3)nn(CC3CCC(N)CC3)c2n1 (centres undefined)	2.24 µM (active)		
O=C1CCC(=O)N(O)CCCCCNC(=O)CCC(=O)N(O)CCOCCNC(=O)CCC(=O)N(O)CCCCCN1		-15.9% [at 17.3 µM] (inactive)	
C/C=C1\[C@H](O[C@@H]2O[C@H](CO)[C@@H](O)[C@H](O)[C@H]2O)OC=C2C(=O)OCCc3ccc(O)c(c3)Oc3ccc(cc3)CCOC(=O)C[C@H]21		-30.3% [at 17.3 µM] (inactive)	
C=C1CCC2C(C)(C)C(O)CCC2(C)C1CCC(C)CCOC(C)=O (centres undefined)		-23.7% (inactive)	
C[C@]12C[C@@H](O)[C@@H]3C[C@@]1(O[C@@H]1O[C@H](CO)[C@@H](O)[C@H](O)[C@H]1O)[C@]3(COC(=O)c1ccccc1)C(=O)O2		3.74% [at 17.3 µM] (inactive)	
C=C(C(=O)O)C1CC(O)C2(C)CCCC(=C)C2C1 (centres undefined)		-18.3% (inactive)	
C[C@@H]1O[C@@H](OC[C@H]2O[C@@H](OC(CCCCc3ccc(O)cc3)CCc3ccc(O)cc3)[C@H](O)[C@@H](O)[C@@H]2O)[C@H](O)[C@H](O)[C@H]1O (some centres undefined)		-22.4% [at 17.3 µM] (inactive)	
COc1c2cc(c(O)c1OC)-c1cc(ccc1O)CCC(O)CCCC2 (centres undefined)		-27.2% (inactive)	
CC1(C)CCC[C@]2(C)[C@H]3CC(=O)O[C@]3(C)CC[C@@H]12		-30.7% (inactive)	
CC(=O)OC[C@@]12C(=O)C[C@@H](C)[C@]3(C[C@@H](c4ccoc4)O[C@H]3OC(C)=O)[C@H]1CCC[C@]21CO1	12.6 µM (active)		
C=C1C(OC(C)=O)CCC2(C)CC3(OC)OC(=O)C(C)=C3CC12 (centres undefined)		-20.9% (inactive)	
Nc1ncnc2c([C@@H]3N[C@H](CO)[C@@H](O)[C@H]3O)c[nH]c12		-27.2% (inactive)	
CC(=O)N[C@H](Cc1ccc2ccccc2c1)C(=O)N[C@H](Cc1ccc(Cl)cc1)C(=O)N[C@H](Cc1cccnc1)C(=O)N[C@@H](CO)C(=O)N[C@@H](Cc1ccc(O)cc1)C(=O)N[C@H](CCCNC(N)=O)C(=O)N[C@@H](CC(C)C)C(=O)N[C@@H](CCCN=C(N)N)C(=O)N1CCC[C@H]1C(=O)N[C@H](C)C(N)=O (Ac-[d2Nal][dPhe(4-Cl)][d3Pal]SY[dCit]LRP[dA]-NH2)			inactive [at 17.3 µM]
C[C@@]12CC[C@@H]3[C@@](CC[C@H]4[C@@]3(C)CCC[C@@]4(C)C(=O)O)(CC1=O)C2		-22.5% (inactive)	
CC(=O)O[C@@H]1[C@@H](O)[C@H](O[C@H]2CC[C@]34C[C@]35CC[C@]3(C)[C@@H]([C@@]6(C)CC[C@@H](C(C)(C)O)O6)[C@@H](O)C[C@@]3(C)[C@@H]5C[C@H](O[C@@H]3O[C@H](CO)[C@@H](O)[C@H](O)[C@H]3O)[C@H]4C2(C)C)OC[C@H]1O		-5.97% (inactive)	
CC1=C(C(=O)OCc2ccccc2)C(c2ccc(-c3ccccc3)cc2)NC(=O)N1CCCCCC(=O)O (centres undefined)		-23% (inactive)	
COc1cc2c(cc1OC)N1C(=O)C[C@]34C=CCN5CC[C@@H]2[C@@H](CC3)[C@]514		-5.31% (inactive)	
C[C@@H]1C(=O)OC[C@H]2C(C(=O)O)=C[C@@H]3CC(C)(C)C[C@]312		-8.18% (inactive)	
COC(=O)C1=CO[C@@H](O[C@@H]2O[C@H](CO)[C@@H](O)[C@H](O)[C@H]2O)[C@@H]2C(COC(C)=O)=C[C@H](O)[C@H]12		-19.5% [at 17.3 µM] (inactive)	

Reference: PubChem BioAssay (NCATS)
